About 2,000 (36%) of roughly 5,500 compounds were called active. Roughly 18% stayed inconclusive and do not appear here. Cut-off read from the data, not from the text of the source: active = normalized growth mostly below about 0.91 (no sharp cut-off); inconclusive = no clear call, values can overlap the other calls; inactive = mostly above about 0.92. The list shows a part of the results.
Experiment: chemical genetic growth profiling, strain panel (AID 1159580);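 note: tested at 20 µM; growth read once vehicle control cultures reached saturation at 30 °C; 1 = growth at the plate median or of vehicle wells; lower values mean less growth of the strain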
Conditions: growth OD

Measured: normalized growth

COc1cc(/C=C/C(=O)O)cc(OC)c1OC
inactive: S. cerevisiae deletion strains, locus YJR043C, strain POL32, active compounds read low 0.999 | S. cerevisiae deletion strains, locus YJR066W, strain TOR1, active compounds read low 1.02 | S. cerevisiae deletion strains, locus YKL009W, strain mrt4, active compounds read low 1.03 | S. cerevisiae deletion strains, locus YKL068W, active compounds read low 1.02 | S. cerevisiae deletion strains, locus YKL085W, strain MDH1 (second series), active compounds read low 1.01 | S. cerevisiae deletion strains, locus YKL085W, strain MDH1, active compounds read low 1.01 | S. cerevisiae deletion strains, locus YKL160W, strain elf1, active compounds read low 0.985 | S. cerevisiae deletion strains, locus YKR001C, strain vps1, active compounds read low 1 | S. cerevisiae deletion strains, locus YKR026C, strain gcn3, active compounds read low 0.985 | S. cerevisiae deletion strains, locus YKR091W, strain srl3, active compounds read low 0.98 | S. cerevisiae deletion strains, locus YLL001W, strain dnm1, active compounds read low 0.969 | S. cerevisiae deletion strains, locus YLL026W, active compounds read low 0.995 | S. cerevisiae deletion strains, locus YLL041C, strain sdh2, active compounds read low 0.999 | S. cerevisiae deletion strains, locus YLR027C, strain aat2, active compounds read low 0.998 | S. cerevisiae deletion strains, locus YLR039C, strain RIC1, active compounds read low 1.04 | S. cerevisiae deletion strains, locus YLR058C, strain SHM2, active compounds read low 1.02 | S. cerevisiae deletion strains, locus YLR102C, strain apc9, active compounds read low 1.02 | S. cerevisiae deletion strains, locus YLR113W, strain HOG1, active compounds read low 1.03 | S. cerevisiae deletion strains, locus YLR221C, strain rsa3, active compounds read low 1 | S. cerevisiae deletion strains, locus YLR258W, strain gsy2, active compounds read low 0.993 | S. cerevisiae deletion strains, locus YLR262C, strain YPT6 (second series), active compounds read low 0.994 | S. cerevisiae deletion strains, locus YLR262C, strain YPT6, active compounds read low 1.01 | S. cerevisiae deletion strains, locus YLR268W, strain sec22, active compounds read low 1.02 | S. cerevisiae deletion strains, locus YLR320W, strain mms22, active compounds read low 0.995 | S. cerevisiae deletion strains, locus YLR330W, strain CHS5, active compounds read low 1.01 | S. cerevisiae deletion strains, locus YLR342W, strain FKS1 (second series), active compounds read low 0.999 | S. cerevisiae deletion strains, locus YLR342W, strain FKS1, active compounds read low 0.986 | S. cerevisiae deletion strains, locus YLR357W, strain rsc2, active compounds read low 0.993 | S. cerevisiae deletion strains, locus YLR370C, strain arc18, active compounds read low 0.992 | S. cerevisiae deletion strains, locus YLR371W, strain rom2, active compounds read low 1.06 | S. cerevisiae deletion strains, locus YLR384C, strain iki3, active compounds read low 0.986 | S. cerevisiae deletion strains, locus YLR418C, strain cdc73, active compounds read low 0.975 | S. cerevisiae deletion strains, locus YML016C, strain PPZ1, active compounds read low 1.01 | S. cerevisiae deletion strains, locus YML032C, strain rad52, active compounds read low 1.03 | S. cerevisiae deletion strains, locus YML120C, strain ndi1, active compounds read low 1 | S. cerevisiae deletion strains, locus YML124C, strain tub3, active compounds read low 1.02 | S. cerevisiae deletion strains, locus YMR058W, strain fet3, active compounds read low 0.997 | S. cerevisiae deletion strains, locus YMR078C, strain ctf18, active compounds read low 1.05 | S. cerevisiae deletion strains, locus YMR125W, strain sto1, active compounds read low 0.965 | S. cerevisiae deletion strains, locus YMR129W, active compounds read low 0.996 | S. cerevisiae deletion strains, locus YMR205C, strain PFK2, active compounds read low 0.984 | S. cerevisiae deletion strains, locus YMR223W, strain ubp8, active compounds read low 1.04 | S. cerevisiae deletion strains, locus YMR231W, strain pep5, active compounds read low 0.981 | S. cerevisiae deletion strains, locus YMR263W, strain SAP30, active compounds read low 1.01 | S. cerevisiae deletion strains, locus YMR307W, strain GAS1, active compounds read low 1.04 | S. cerevisiae deletion strains, locus YNL067W, strain RPL9B, active compounds read low 1.01 | S. cerevisiae deletion strains, locus YNL071W, strain lat1, active compounds read low 0.991 | S. cerevisiae deletion strains, locus YNL183C, strain NPR1, active compounds read low 1.03 | S. cerevisiae deletion strains, locus YNL209W, strain ssb2, active compounds read low 0.996 | S. cerevisiae deletion strains, locus YNL233W, strain BNI4, active compounds read low 0.999 | S. cerevisiae deletion strains, locus YNL248C, strain rpa49, active compounds read low 1 | S. cerevisiae deletion strains, locus YNL250W, strain rad50, active compounds read low 1.02 | S. cerevisiae deletion strains, locus YNL271C, strain bni1, active compounds read low 1.02 | S. cerevisiae deletion strains, locus YNL298W, strain CLA4, active compounds read low 1.03 | S. cerevisiae deletion strains, locus YNL307C, strain MCK1, active compounds read low 1.02 | S. cerevisiae deletion strains, locus YNL322C, strain KRE1 (second series), active compounds read low 0.99 | S. cerevisiae deletion strains, locus YNL322C, strain KRE1, active compounds read low 1.01 | S. cerevisiae deletion strains, locus YNR049C, strain mso1, active compounds read low 0.988 | S. cerevisiae deletion strains, locus YNR052C, strain pop2, active compounds read low 1.01 | S. cerevisiae deletion strains, locus YOL006C, strain TOP1, active compounds read low 1.04 | S. cerevisiae deletion strains, locus YOL012C, strain htz1 1.26 | S. cerevisiae deletion strains, locus YOL147C, strain pex11, active compounds read low 1.02 | S. cerevisiae deletion strains, locus YOR001W, strain rrp6, active compounds read low 1.03 | S. cerevisiae deletion strains, locus YOR061W, strain CKA2, active compounds read low 1.02 | S. cerevisiae deletion strains, locus YOR069W, strain VPS5, active compounds read low 1.01 | S. cerevisiae deletion strains, locus YOR070C, strain gyp1, active compounds read low 0.991 | S. cerevisiae deletion strains, locus YOR080W, strain dia2, active compounds read low 0.983 | S. cerevisiae deletion strains, locus YOR083W, strain WHI5, active compounds read low 0.972 | S. cerevisiae deletion strains, locus YOR106W, strain vam3, active compounds read low 0.961 | S. cerevisiae deletion strains, locus YOR136W, strain idh2, active compounds read low 1.01 | S. cerevisiae deletion strains, locus YOR144C, strain elg1, active compounds read low 1.01 | S. cerevisiae deletion strains, locus YOR184W, strain ser1, active compounds read low 1.04 | S. cerevisiae deletion strains, locus YOR231W, strain MKK1, active compounds read low 1.06 | S. cerevisiae deletion strains, locus YOR265W, strain rbl2, active compounds read low 0.983 | S. cerevisiae deletion strains, locus YOR270C, strain vph1, active compounds read low 0.998 | S. cerevisiae deletion strains, locus YOR290C, strain snf2, active compounds read low 0.954 | S. cerevisiae deletion strains, locus YOR316C, strain cot1, active compounds read low 1.02 | S. cerevisiae deletion strains, locus YPL051W, strain arl3, active compounds read low 1 | S. cerevisiae deletion strains, locus YPL078C, strain atp4, active compounds read low 0.987 | S. cerevisiae deletion strains, locus YPL106C, strain sse1, active compounds read low 0.972 | S. cerevisiae deletion strains, locus YPL240C, strain hsp82, active compounds read low 0.989 | S. cerevisiae deletion strains, locus YPL256C, strain CLN2, active compounds read low 0.999 | S. cerevisiae deletion strains, locus YPR119W, strain clb2, active compounds read low 1.03 | S. cerevisiae deletion strains, locus YPR141C, strain kar3, active compounds read low 1.03 | S. cerevisiae deletion strains, locus YPR163C, strain tif3, active compounds read low 1.03 | S. cerevisiae deletion strains, locus YPR167C, strain met16, active compounds read low 1.02 | S. cerevisiae deletion strains, strain wtn01, active compounds read low 1.01 | S. cerevisiae strains, strain wild type, active compounds read low 1.01

— PubChem BioAssay AID1159580 (chemical genetic matrix, 2015)
